# Measurements as given in PubChem BioAssay AID1053197 (The Scripps Research Institute Molecular Screening Center, 2014).
# In all, about 370,000 compounds went through this assay and about 2,600 (0.7%) were called active.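 Rule for the calls: active = inhibition above a cutoff: mean of compounds within the control limits plus 3 SD of those (cut at about 17% in these data); inactive = the rest.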 What follows is part of a selection rich in actives, with near analogues and random picks from the rest.
# Target: Sialate O-acetylesterase (Homo sapiens) (UniProt Q9HAT2)
# Sequence (Q9HAT2 whole entry, looked up): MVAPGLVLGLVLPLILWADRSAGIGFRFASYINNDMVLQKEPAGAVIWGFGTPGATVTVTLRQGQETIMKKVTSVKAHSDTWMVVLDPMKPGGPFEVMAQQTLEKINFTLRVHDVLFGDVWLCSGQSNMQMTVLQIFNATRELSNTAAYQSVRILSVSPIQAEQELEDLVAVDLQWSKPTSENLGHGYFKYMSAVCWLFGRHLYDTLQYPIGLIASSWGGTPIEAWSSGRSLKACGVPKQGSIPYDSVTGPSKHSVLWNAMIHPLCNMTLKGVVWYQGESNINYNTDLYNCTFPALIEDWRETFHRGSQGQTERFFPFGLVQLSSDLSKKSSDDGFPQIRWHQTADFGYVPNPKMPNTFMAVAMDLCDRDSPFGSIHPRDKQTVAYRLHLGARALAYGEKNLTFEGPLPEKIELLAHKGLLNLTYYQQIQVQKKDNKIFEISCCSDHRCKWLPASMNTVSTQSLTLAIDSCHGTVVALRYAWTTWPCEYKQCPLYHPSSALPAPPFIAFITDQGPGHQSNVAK
# Experiment: human SIAE inhibitors, primary screen, biochemical, fluorescence polarization, FP-Rh probe, 1536-well HTS (AID 1053197);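 note: 0% = plate median of compound wells and 100% = probe without SIAE protein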
# Conditions: SIAE FP-Rh probe binding, at 9.66 µM, hits give high values
row,SMILES,inhibition
1,COC(=O)C1CN(CC(C)C)CCS(=O)(=O)N1Cc1ccc(C)cc1 (stereo not drawn),5.08% (inactive)
2,Cc1cc(C)cc(C(=O)NCC(=O)OCC(=O)N2CCCCC2)c1,2% (inactive)
3,COC(=O)C1CN(CCc2ccccc2)CCS(=O)(=O)N1Cc1cccc(Cl)c1 (stereo not drawn),-0.76% (inactive)
4,Nc1ncnc2c1ncn2[C@@H]1O[C@H](C(=O)NCC(F)(F)F)[C@@H](O)[C@H]1O,51.2% (active)
5,CC(C)(C)OC(=O)NCCc1ccccc1/C=C/S(=O)(=O)NCc1ccc(F)cc1,3.43% (inactive)
6,COc1ccc(CN2C/C(=C/c3ccccc3)N3C(=O)C[C@@H](c4ccccc4)N=C23)c(OC)c1,3.22% (inactive)
7,COc1ccc(-n2c(SCC(=O)Nc3ccc4c(c3)OCCO4)nnc2-c2ccc(Cl)cc2)cc1,2.64% (inactive)
8,O=C(c1ccncc1)N1CC[C@H]2[C@H](CCCN2Cc2ccc(F)cc2)C1,2.68% (inactive)
9,CC(=O)NS(=O)(=O)c1ccc(N/C(N)=N/c2nc(C)cc(C)n2)cc1,-5.5% (inactive)
10,Cc1ccc(NC(=O)[C@H](Cc2ccccc2)NC(=O)CC[C@H]2O[C@@H](n3ccc(=O)[nH]c3=O)[C@H](O)[C@@H]2O)cc1C,0.53% (inactive)
11,Oc1ccc(C2Nc3cccc4cccc(c34)N2)cc1,58.9% (active)
12,COc1ccc(Cc2nc3ccc(C(=O)N4CCC(N(C)C)C4)cc3o2)cc1 (stereo not drawn),18.5% (active)
13,C/C(=N\NC(=O)c1cccnc1)c1ccc(-n2ccnc2)cc1,2.74% (inactive)
14,CCCCN1CCN(C(=O)c2ccc3c(c2)NC(=O)C(C)(C)O3)CC1,-0.65% (inactive)
15,COc1ccc(C(=O)OCCN(C)C2CN(Cc3cn(Cc4cccc(C)c4)nn3)S(=O)(=O)C2)cc1OC (stereo not drawn),-4.69% (inactive)
16,Cc1ccc(C)c(NC(=O)CCS(=O)(=O)c2ccccc2)c1,-0.04% (inactive)
17,CCOC(=O)[C@@]12CCC3=C1N(CCC3)C(=O)[C@H](CC(=O)N1CCN(C(=O)c3ccco3)CC1)C2,8.17% (inactive)
18,COc1ccc(Cn2cc(COC(=O)N(C)Cc3ccccc3)nn2)cc1,0.99% (inactive)
19,COc1ccc(CCNc2nc3ccc(C)cc3n3cnnc23)cc1OC,-5.53% (inactive)
20,COc1ccc(C2NC(=O)C(=O)/C2=C(\O)c2ccc(Cl)cc2)cc1OC (stereo not drawn),0.15% (inactive)
21,COC(=O)c1cc(S(=O)(=O)N2CCN(c3ccccc3C)CC2)cn1C,2.1% (inactive)
22,CN(CCO)c1cccc2c1S(=O)(=O)N(Cc1cn(Cc3ccc(C(F)(F)F)cc3)nn1)Cc1ccccc1O2,-1.94% (inactive)

row,SMILES,inhibition
1,CCC(=O)Nc1ccc2c(c1)C(=O)N(C)[C@H]1CC[C@H](CC(=O)NCCOC)O[C@@H]1CO2,-4.02% (inactive)
2,NNC(=O)c1oc2nc(-c3ccccc3)cc(-c3ccco3)c2c1N,19.6% (active)
3,Fc1ccc2nc(COCc3nc4ccc(F)cc4[nH]3)[nH]c2c1,-7.18% (inactive)
4,CNS(=O)(=O)c1ccc(NC(=O)Nc2ccc3c(c2)OCO3)cc1,-0.18% (inactive)
5,CC(C)(O)C#Cc1ccc(C(=O)N2CCC(C(N)=O)(N3CCCCC3)CC2)cc1,22.5% (active)
6,CCn1c(=O)n(CC)c2cc(N3CCCC3)c(NC(=O)c3ccccc3Br)cc21,17.9% (active)
7,COC(=O)C1CN(CC(C)C)CCS(=O)(=O)N1Cc1ccc(F)cc1 (stereo not drawn),-0.32% (inactive)
8,Nc1[nH]c(/C=C2/CCCCC2n2[nH]c(=O)n(-c3ccccc3)c2=O)c(Cc2ccccc2)[n+]1Cc1ccccc1 (stereo not drawn),10.8% (inactive)
9,O=C(O)/C(=C/c1cccnc1)NC(=O)c1ccccc1,5.04% (inactive)
10,CCOC(=O)[C@]12CCCC=C1N(CCCOC)C(=O)[C@@H]2CC(=O)N1CCOCC1,-6.36% (inactive)
11,O=C(NCc1ccc(Cl)cc1)C1CCCN(c2nc3ccccc3o2)C1 (stereo not drawn),1.99% (inactive)
12,Cc1nc2ccc(S(=O)(=O)NC(C(=O)N3CCCCCC3)C(C)C)cc2s1 (stereo not drawn),-3.13% (inactive)
13,COC(=O)C[C@@H]1CC[C@@H]2[C@@H](COc3ccc(NC(=O)Nc4ccc(F)c(F)c4)cc3C(=O)N2C)O1,-2.22% (inactive)
14,CCN(C(=O)COC(=O)C1CCN(S(=O)(=O)c2ccc(C)c(C)c2)CC1)C1CCS(=O)(=O)C1 (stereo not drawn),26.2% (active)
15,Cc1ccc(C2=CCN(C)C(=O)N2c2ccc(Cl)cc2)cc1,-0.37% (inactive)
16,COc1cc(/C=C/C(=O)n2cnc3ccccc32)cc(OC)c1OC,-3.74% (inactive)
17,CN(Cc1ccc(CNC[C@H]2O[C@@H](n3cnc4c(N)ncnc43)[C@H](O)[C@@H]2O)o1)S(C)(=O)=O,-0.06% (inactive)
18,CCOC(=O)C1Sc2[nH]c(=O)sc2C(c2ccc(Cl)cc2)C1C(=O)OCC (stereo not drawn),24.7% (active)
19,CCOc1cc(N2CCOCC2)c(OCC)cc1NC(=O)C1=NN(c2cccc(C)c2)C(=O)CC1,7.16% (inactive)
20,CC[C@@H](CCC(=O)N(c1ccccc1)c1ccccc1)C1CC1,-1.88% (inactive)
21,COc1ccc(C2OCC3(CO2)SC(=O)NC3=O)cc1OC (stereo not drawn),17.2% (active)
